# Source: PubChem BioAssay (The Scripps Research Institute Molecular Screening Center)
# An excerpt weighted towards active compounds, which were near 3.5% of everything screened.
# GPR151 activ: activators of human GPR151; 650,000 tested, 1% active; activation, % at 11.2 µM; Q8TDV0; PathHunter beta-arrestin GPR151 cells, luminescence; AID 1508602; in the data active = activation above about 4.9%;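 note: 0% = median of compound wells and 100% = cells with positive control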
# TEAD-YAP block: TEAD-YAP interaction inhibition; HEK-TIYL cells, TEAD-Gal4/YAP UAS-luciferase luminescence; inhibition, % at 9.12 µM; 640,000 tested, 1.4% active; AID 1259422; in the data active = inhibition above about 32%;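 note: 0% = median of test compound wells and 100% = reference inhibitor wells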
# MITF primary: blocks human microphthalmia-associated transcription factor. inhibition, % at 2.6 µM. O75030. AlphaScreen MITF homodimerization, bead proximity signal. 650,000 tested, 0.91% active; in the data active = inhibition above about 50%;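 note: 0% = vehicle wells with protein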
# Target sequence (O75030 whole entry, looked up): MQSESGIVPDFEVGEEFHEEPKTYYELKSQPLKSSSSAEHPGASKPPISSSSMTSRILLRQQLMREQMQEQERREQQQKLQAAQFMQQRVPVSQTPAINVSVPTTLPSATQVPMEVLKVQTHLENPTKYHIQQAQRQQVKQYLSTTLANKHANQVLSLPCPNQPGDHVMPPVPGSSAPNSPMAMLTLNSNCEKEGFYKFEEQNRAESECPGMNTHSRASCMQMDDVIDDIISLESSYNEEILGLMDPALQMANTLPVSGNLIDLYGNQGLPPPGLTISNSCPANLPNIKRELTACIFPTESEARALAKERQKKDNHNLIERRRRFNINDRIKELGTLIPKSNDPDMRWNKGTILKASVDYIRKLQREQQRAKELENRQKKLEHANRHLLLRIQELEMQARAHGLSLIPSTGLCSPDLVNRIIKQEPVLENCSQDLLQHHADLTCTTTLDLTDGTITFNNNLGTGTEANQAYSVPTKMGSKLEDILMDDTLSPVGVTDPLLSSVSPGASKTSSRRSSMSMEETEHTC
# FBW7 act: human FBW7 E3 ligase activation, primary screen | AID 1259310 | normalized activity (activation), % at 26.1 µM | 650,000 tested, 0.13% active | AlphaScreen FBW7–phospho-cyclin E peptide binding, activator screen; in the data active = normalized activity above about 1.9%;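 note: purified mutant Fbw7 with reduced substrate affinity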
# MITF inh conf: human MITF inhibition, confirmation. inhibition, % at 2.6 µM. AID 1259372. 4,700 tested, 16% active. AlphaScreen MITF homodimerization, biotin/His-MITF beads. shares compounds with MITF primary;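 active = inhibition above a cutoff derived from the DMSO control wells, cut at about 28% in these data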;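 note: 0% = MITF dimer wells with DMSO only; inhibitors lower the bead chemiluminescence by keeping MITF from dimerizing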
# AlphaScreen intf2: AlphaScreen optical interference, counter-screen. 4,700 tested, 7.6% active. shares compounds with MITF primary. LysRS AlphaScreen counterscreen, signal interference, triplicate. AID 1259376. inhibition, % at 2.6 µM;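 active = inhibition above a cutoff derived from the DMSO control wells, cut at about 30% in these data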
# GPR151 conf act: human GPR151 activation, confirmation screen | shares compounds with GPR151 activ | GPR151 PathHunter beta-arrestin cells, luminescence, 90 min; % of EA-reagent control over plate median | activation, % at 11.2 µM | 6,700 tested, under 10 active | AID 1508609;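 active = mean percent activation across replicates above the confirmation screen cutoff of 4.91%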
# GPR119 ag: GPR119 activation, counter-screen for GPR151 activators | shares compounds with GPR151 activ | GPR119 PathHunter beta-arrestin cells, luminescence, 90 min; 0 = compound-well median, 100 = enzyme-acceptor control | activation, % at 11.2 µM | 6,700 tested, 0.3% active;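 active = mean percent activation in the counterscreen above 29.09%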;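 note: counterscreen on off-target GPR119 to flag nonselective hits from the GPR151 activator screen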
# Numbers without * were called inactive; nt = no result given; ! = repeats disagree.
SMILES,GPR151 activ,TEAD-YAP block,MITF primary,FBW7 act,GPR151 conf act,GPR119 ag,others
CC(=O)N(C1=NCCCS1)c1cccc(Cl)c1,0,-11,1,0,nt,nt,
C=CCOC(=O)C1=C(C)OC(N)=C(C(=O)OCc2ccccc2)C12C(=O)Nc1ccccc12 (stereo unspecified),6.3*,8,20,0,1,3,
CCOc1ccccc1N1CCN(Cc2cccnc2)CC1,5.5*,5,40,0,0,11,
COc1ccc(-c2nn(CCC#N)cc2C=O)cc1OC,-1,0,11,0,nt,nt,
COc1ccc(Cc2nccc3cc(OC)c(OC)cc23)cc1OC,5.8*!,4,6,0,2,13,
CN1CCN(Cc2ccccc2O)CC1,2,18,1,0,nt,nt,
CCOc1ccc(NC(=O)CN2C(=O)C(C)N=C(c3ccccc3)c3ccccc32)cc1 (stereo unspecified),1,8,-1,0,nt,nt,
CCCc1[nH]nc2c1C(c1ccccc1O)C(C#N)=C(N)O2 (stereo unspecified),-2,3,3,0,nt,nt,
Cc1nc2c(=O)n(C)c(=O)nc-2n(C)n1,-6,100*,22,-2,nt,nt,
CCC(CC)N1CCN(Cc2cccc(OC)c2)CC1,2,-2,73*,0,nt,nt,MITF inh conf=6;AlphaScreen intf2=12
CCOc1cccc(CN2CCN(Cc3ccccc3)CC2)c1O,0,-4,5,0,nt,nt,
O=C1CCC(N2C[C@H]3C[C@@H](C2)c2cccc(=O)n2C3)CCN1Cc1ccccc1Cl (stereo partly specified),-2,2,16,0,nt,nt,
C=CCc1cc(OC)c2c(c1OC)OCO2,11*,2,5,0,-1,-4,
CCOc1ccc(CN2CCN(c3ccccc3)CC2)cc1,3,-8,35,0,nt,nt,
CN1CC=C(c2noc(CCC(=O)Nc3nc4ccccc4s3)n2)CC1,-1,-30,29,1,nt,nt,
Cc1nn(Cc2ccccc2)c(C)c1C=O,5.1*,-9,-2,0,0,-1,
COc1cc(C2C([N+](=O)[O-])=C(N)Oc3c2c(=O)oc2ccccc32)ccc1O (stereo unspecified),5.7*,26,3,0,0,-4,
Cc1cccc(CN2CCN(Cc3cccc(F)c3)CC2)c1,-1,3,76*,0,nt,nt,MITF inh conf=2;AlphaScreen intf2=7
CC[n+]1c(/C=C/C=C2\N(C)c3ccccc3C2(C)C)n(-c2ccccc2)c2cc(Cl)ccc21,8.3*,90*,-24,0,3,20,
O=C(Cc1ccccc1)N1CCN(C2CC3CCC2C3)CC1 (stereo unspecified),-1,-4,24,0,nt,nt,
O=c1c2ccccc2nc(/C=C/c2ccccc2)n1-c1ccc(Br)cc1,-1,-3,7,0,nt,nt,
CS(=O)(=O)c1ccc(N2CCNCC2)c(F)c1,4.9*,-3,-7,0,0,5,
COc1cccc(CN2CCN(Cc3ccccc3)CC2)c1O,-1,-9,-2,0,nt,nt,
COc1ccccc1/C=C/c1nc2ccccc2c(=O)n1-c1ccc(Br)c(C)c1,1,5,-11,0,nt,nt,
CCOC(=O)C(C(=O)OCC)c1ccccc1,0,4,2,0,nt,nt,
SMILES,GPR151 activ,TEAD-YAP block,MITF primary,FBW7 act,GPR151 conf act,GPR119 ag,others
COc1cc(N2CCOCC2)ccc1C=C1C(=O)NC(=O)NC1=O,8.0*,4,5,-1,0,-4,
CSc1ccc(/C=C/c2nc3ccccc3c(=O)n2-c2ccc(C)c(C)c2)cc1,-1,7,6,0,nt,nt,
CCN1CCN(Cc2ccc(F)c(Br)c2)CC1,1,-2,44,0,nt,nt,
CCC(C)N1CCN(Cc2ccccc2)CC1 (stereo unspecified),0,11,66*,0,nt,nt,MITF inh conf=-4;AlphaScreen intf2=-8
Cc1csc(NC(=O)c2cccn(Cc3ccc(Cl)cc3)c2=O)n1,4.9*,-2,17,0,-1,-16,
CC[C@@H]1C(=O)OC[C@@H]1Cc1cncn1C,9.6*!,2,-7,0,0,-6,
CN1CCN(CCC(=O)OC2CC3CCC(C2)N3C)CC1 (stereo unspecified),1,4,9,0,nt,nt,
COc1cc(CN2CCNCC2)cc2c1OCO2,1,-4,0,0,nt,nt,
CCOC(=O)C1=C(C)OC(N)=C(C#N)C12C(=O)Nc1ccc(Br)cc12 (stereo unspecified),1,0,4,0,nt,nt,
CC(C)(C)C1=NN(CC(=O)NC2CN3CCC2CC3)C(=O)c2cc3ccccc3n2C1 (stereo unspecified),0,-5,-11,0,nt,nt,
CN1CCN(c2ccc([N+](=O)[O-])cc2C=O)CC1,5.9*,1,13,0,1,7,
COc1cccc(CCNCc2cc(OC)c(OC)cc2[N+](=O)[O-])c1,8.4*,6,25,0,0,-6,
O=C(CN1CCN(C(=O)Cc2ccc(F)cc2)CC1)c1cccs1,-1,7,24,0,nt,nt,
COc1ccc(OCC(=O)N2CCN(Cc3ccccc3C)CC2)cc1,0,-6,54*,0,nt,nt,MITF inh conf=6;AlphaScreen intf2=0
CC1(C2CCN(C(=O)C3C(C)(C)C3(C)C)CC2)NC(=O)N(Cc2ccsc2)C1=O (stereo unspecified),-1,1,22,1,nt,nt,
CC(C)c1ccc(NC(=O)CCc2nc(C3=CCN(C)CC3)no2)cc1,2,-3,32,1,nt,nt,
COc1ccc2oc3c(c2c1)NC(=O)CN=C3c1ccccc1,6.9*,-11,13,0,1,-1,
CCOc1ccc(CN2CCN(Cc3ccccc3C)CC2)cc1,0,4,64*,0,nt,nt,MITF inh conf=9;AlphaScreen intf2=5
CC1(C)C(c2ccccn2)=[N+]([O-])C(c2cccnc2)N1O (stereo unspecified),-1,5,24,0,nt,nt,
Fc1ccc(CN2CCN(Cc3cccc(F)c3)CC2)cc1,-1,-2,45,0,nt,nt,
NC1=Nc2ccccc2Sc2ccccc21,5.3*,-27,-1,0,0,9,
COc1ccc(CN2CC3CC(C2)c2cccc(=O)n2C3)c(O)c1 (stereo unspecified),1,-6,4,0,nt,nt,
Cc1cccc(CN2CCN(C(=O)Cc3ccccc3)CC2)c1,1,6,37,0,nt,nt,
Oc1ccc(CN2CCN(c3ccc(Cl)cc3)CC2)cc1,2,-3,11,0,nt,nt,
Cc1ccc(Cn2cccc(C(=O)Nc3cc(C)ccn3)c2=O)cc1,-1,2,15,1,nt,nt,
C=CCN(CC#CCOc1ccccc1OC)CC=C,11*,-11,60*,0,0,-4,MITF inh conf=7;AlphaScreen intf2=12
